Compound activity deposited in PubChem BioAssay by University of Pittsburgh Molecular Library Screening Center.
This is one part of a sample in which hits are shown more often than they occur.
HIV RNase H inh-1: HIV-1 RT RNase H inhibitors, primary screen, biochemical, fluorescence. Gag-Pol polyprotein (Human immunodeficiency virus type 1 group M subtype B (isolate …. RT-RNase H RNA/DNA duplex cleavage. inhibition, % at 10 µM. 65,000 compounds, 1.9% hits; in the data active means inhibition above about 50%
HIV RNase H inh-2: HIV-1 RT RNase H inhibitors, retest, confirmation, biochemical | shares compounds with HIV RNase H inh-1 | Recombinant RT RNase H, fluorescent RNA/DNA duplex cleavage | inhibition, % at 10 µM | 1,000 compounds, 39% hits | AID 651, 2007; in the data active means inhibition above about 48%; inconclusive means no clear call, values can overlap the other calls
The depositor's hits bear a star; ? = inconclusive.

SMILES	HIV RNase H inh-1	others
COC(=O)C1CCCN1C(=O)C1CCCN1C(=O)CNC(=O)OCc1ccccc1 (centres undefined)	-16
COc1ccccc1NC(=O)c1cc2ccccc2o/c1=N\O	89*	HIV RNase H inh-2=-4
COc1ccc(OC)c(-c2nc(C(N)=O)c3[nH]c(=O)n(-c4ccc(F)cc4)c3n2)c1	-1
CCCn1c(SCC(=O)Nc2sc(C)c(C)c2C(=O)OCC)nc2c1c(=O)n(C)c(=O)n2C	10
CCCCCC(C(=O)O)C(C)CC(=O)NC1CCCCC1 (centres undefined)	-1
O=C(CCS(=O)(=O)c1ccccc1)Nc1nc2c(s1)COc1ccccc1-2	19
COc1ccc(OC)c(NC(=O)Cn2cccc2)c1	-1
CCCCn1c(SCC(=O)NCc2cccs2)nc2c1c(=O)n(C)c(=O)n2C	-3
COc1ccc(N2CSC3=C(C#N)C(c4cccc(OC)c4OC)CC(=O)N3C2)cc1 (centres undefined)	75*	HIV RNase H inh-2=34
Cc1nn(Cc2ccc(Cl)cc2)c(C)c1NC(=O)c1cc(-c2ccco2)on1	-43
CCOC(=O)C1=C(C)NC(C)=C(C(=O)OCC)C1c1cc(N)ccc1OC(F)F	-5
CN(C(=O)c1cccnc1)c1nnc(-c2ccccn2)s1	-5
CCn1c(N)c(C(N)=O)sc1=S	70*	HIV RNase H inh-2=-2
CC(C)c1cc(C(=O)N2CCN(C(c3ccccc3)c3ccccc3)CC2)no1	74*	HIV RNase H inh-2=50
COC(=O)C(CC(=O)c1ccc(Br)cc1)n1ccnc1 (centres undefined)	79*	HIV RNase H inh-2=36
Brc1ccc(-c2nn3c(-c4ccco4)nnc3s2)o1	7
CSc1ccc(C2Nc3ccccc3-c3cc(C)nn32)cc1 (centres undefined)	71*	HIV RNase H inh-2=-6
Cc1cc(C)n(-c2ccc(C(=O)OCC(=O)N(CC(C)C)C3CCS(=O)(=O)C3)cc2)n1 (centres undefined)	-9
CN1CCc2c(sc3c2C(=O)NC(c2cccc(OC(=O)c4cccs4)c2)N3)C1 (centres undefined)	-33
O=C(COc1cc(Cl)ccc1Cl)Nc1nnc(CC(=O)N2CCOCC2)s1	80*	HIV RNase H inh-2=11
CN1CCc2c(sc3c2C(=O)NC(c2cn(Cc4ccccc4)c4ccccc24)N3)C1 (centres undefined)	9
COc1ccc(C2C(=O)N(C3CCCCC3)CC(=O)N2CCc2ccccc2)cc1OC (centres undefined)	-5
C=CCn1c(N)c(C(=O)NCCC2=CCCCC2)sc1=S	81*	HIV RNase H inh-2=87*
CCCCOc1ccc(C(=O)NCc2ccccn2)cc1	2
O=C(O)C1C2C=CC(O2)C1C(=O)Nc1ccc2c(c1)OCCO2 (centres undefined)	-1
SMILES	HIV RNase H inh-1	others
N#CC1=C(N)SC(N)=C(C#N)C1c1cccc(Oc2ccccc2)c1	70*	HIV RNase H inh-2=39
CCn1c2ccccc2c2nnc(SCC(=O)Nc3ncccn3)nc21	-5
CC(C)OCCCN1C(=O)c2ccccc2C1C(=O)NC1CCCCC1 (centres undefined)	-3
COc1ccc(Cc2c(O)nc(SC)n(C(C)=O)c2=O)cc1	-18
Cc1ccc(CNS(=O)(=O)c2ccc3oc(C(=O)O)c(C)c3c2)cc1	2
O=C(CSc1nnc(Nc2ccccc2F)s1)NCc1ccco1	33
CCCc1oc2c(c(=O)c1CC)C(=O)CC(C)(C)C2	3
O=C(O)c1ccccc1S(=O)(=O)Cc1ccccc1	71*	HIV RNase H inh-2=15
Cc1cc(C)cc(NC(=O)CCN2CC(C)OC(C)C2)c1 (centres undefined)	-2
CCOC(=O)c1sc(NC(=O)c2ccc(S(=O)(=O)N3CCOCC3)cc2)cc1C	-14
CCOc1ccc2[nH]c(=O)c(CN(Cc3ccc(F)cc3)C(=O)c3ccco3)cc2c1	42
CCCCNC(=O)CC(=O)Nc1ccccc1C(=O)O	-4
CCN(CC)C(=O)C1CCN(Cc2ccc(Br)cc2)CC1	-11
COc1ccc(CCN=CC2=C(O)CCCC2=O)cc1OC	-2
COCCOc1ccc(C(F)(F)F)cc1NC(=O)COC(=O)c1c(C)noc1C	-4
CSc1nnc(-c2ccccc2)o1	-2
O=C1Nc2ccccc2C1=Nc1ccc(-c2nnc3n2CCCCC3)cc1	-8
O=S(=O)(NCc1cn2ccsc2n1)c1ccc2c(c1)OCCO2	-3
CCCn1nnnc1NC(=O)CSc1ccc(Cl)cc1	10
O=C1NCCCC2c3cc(O)c4ccccc4c3OC12N1CCCCC1 (centres undefined)	52*	HIV RNase H inh-2=15
COc1cc(C2C3C(=O)N(Cc4ccccc4)C(=O)C3ON2c2ccccc2)cc(OC)c1O (centres undefined)	11
CCn1c(O)c(/C=N/n2cnnc2)sc1=S	61*	HIV RNase H inh-2=0
CCCCOCCCNC(=O)c1c(-c2ccccc2)noc1C	-10
Cc1ccc(CN2C(=O)C(C)(C)Oc3ccc(C(=O)N4CCCCC4)cc32)cc1	-1
Fc1ccc(C2=Nn3c(nnc3-c3n[nH]c4c3CCC4)SC2)cc1	-27
SMILES	HIV RNase H inh-1	others
Cc1cc(C)n(C(=O)c2cccc(S(=O)(=O)N3CCCC3)c2)n1	-15
Cc1nc(-c2cccc(S(=O)(=O)N3CC(C)OC(C)C3)c2)cs1 (centres undefined)	-11
O=C(CSc1ccccc1C(=O)NCCCN1CCCC1=O)NCc1ccco1	8
COc1cc(OC)c(Cl)cc1N	-11
O=C(CSc1nc2ccccc2[nH]1)Nc1ccccc1N1CCOCC1	-3
O=C(CC1(O)C(=O)Nc2ccccc21)c1cccnc1 (centres undefined)	-18
CCc1c(C)nc(SCC(=O)N2CCc3ccccc32)[nH]c1=O	-58
COc1cccc(-n2c(Cc3cc(=O)[nH]c(=O)[nH]3)nnc2SCC(=O)N2CCCCC2)c1	-13
O=C1NC2NC(=O)N(C(Cc3ccccc3)C(=O)O)C2N1 (centres undefined)	1
O=S(=O)(/N=S1/CC=CCN1S(=O)(=O)c1ccccc1)c1ccccc1 (centres undefined)	79*	HIV RNase H inh-2=60*
CCn1ncc(Br)c1C(=O)Nc1sc2c(c1C(N)=O)CCC2	1
O=C(NCCCN1CCN(c2ccccc2F)CC1)C1CCC(=O)N1C1CCCC1 (centres undefined)	-13
CSCSC1=C(C#N)C(c2ccc(Cl)cc2)C(C(C)=O)=C(C)N1 (centres undefined)	61*	HIV RNase H inh-2=18
Cc1ccc(-n2c(=O)[nH]c3c(C(N)=O)nc(-c4ccc(C)o4)nc32)cc1	55*	HIV RNase H inh-2=37
Cc1cccc(C(=O)OCC(=O)Nc2ccc(N3CCCCC3)cc2)c1O	88*	HIV RNase H inh-2=53*
Cc1ccc(Cl)cc1N1CCN(C(=O)C2CCN(S(=O)(=O)c3c(C)nn(C)c3C)CC2)CC1	5
CCCCNC(=O)OCC(CC)NC(=O)OC(C)C (centres undefined)	-1
OCCN1CCN(c2ncnc3c2sc2nc(N4CCOCC4)c4c(c23)CCC4)CC1	-24
COc1ccc(CCNC(=O)CSc2nnc(CNC(=O)c3ccccc3F)o2)cc1OC	3
Cc1cc(C)nc(Nc2ccc(N3CCOCC3)cc2)n1	4
CN1CCN(C(=O)c2ccc3c(=O)n(Cc4ccc(Cl)cc4)c(=S)[nH]c3c2)CC1	-5
Cc1ccc(S(=O)(=O)Nc2nc3ccc(S(=O)(=O)N4CCCC4)cc3s2)cc1	9
Cc1cc(=O)[nH]c(N2CCN(Cc3ccccc3)CC2)n1	0
CN(C)CCCNCCCNC(=O)/C(=N\O)c1ccccn1	-4
COC(=O)c1ccccc1NC(=O)CN1C(=O)C2CCCN2c2ncc(Cl)cc21 (centres undefined)	60*	HIV RNase H inh-2=?
CN(CCO)C(=O)CCC(=O)Nc1ccc(S(N)(=O)=O)cc1	-8
